High-throughput results as filed in PubChem BioAssay.
PLK1 PBD inh – PLK1 (human) polo-box domain binding inhibition; Plk1 PBD binding of FITC phosphopeptide, fluorescence polarization; Potency, µM, for the others: max response, negative = inhibition, actives largely listed as inhibitors; actives 2.8% (n = 360,000); further: series mostly up to about 57 µM; on the % scale 0 is the no-effect control and ±100 the full control effect; nearly all actives have a fitted effect of over 65% in size
BAZ2B inh – blocks human BAZ2B | Q9UIF8 | AlphaScreen BAZ2B-H3K14Ac peptide displacement | Potency, µM (highest dose often 114 µM), for inactives: at the top dose activity change, negative = inhibition, most hits filed as inhibitors | actives 4.4% (n = 360,000) | AID 504333; further: on the % scale 0 is the no-effect control and ±100 the full control effect; nearly all actives have a fitted effect of over 60% in size
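AlphaScreen displacement: compounds (up to 110uM) incubated 30 min at room temperature with a preformed 50 nM BAZ2B/50 nM biotinylated H3K14Ac peptide complex in PBS pH 7.4 with Tween-20. Donor and acceptor beads at 10 ug/mL final added, 20 min light-protected before reading.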
JMJD2A Tudor – blocks the human JMJD2A Tudor domain; actives 4.4% (n = 390,000); Potency, µM (series often up to 114 µM), for the others: top-dose activity change, negative = inhibition, usual class: inhibitors; O75164; AlphaScreen JMJD2A-Tudor / H3K4me3 peptide binding; further: on the % scale 0 is the no-effect control and ±100 the full control effect; nearly all actives have a fitted effect of over 50% in size
G9a inh – inhibitors of human histone lysine methyltransferase G9a. Q96KQ7. G9a H3K9 monomethylation, AlphaScreen, 2 h. Potency, µM (doses to about 102 µM), without a hit: at the highest dose activity, negative = inhibition, most hits filed as inhibitors. actives 8.8% (n = 350,000); further: on the % scale 0 is the no-effect control and ±100 the full control effect; nearly all actives have a fitted effect of over 75% in size
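AlphaScreen detection with an anti-monomethyl H3K9 antibody quantified product after a 2 h room-temperature reaction containing 500 nM biotinylated H3K9 peptide, 20 µM SAM and 20 nM enzyme, which had been preincubated 15 min with compound.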
HP1b binding inh – inhibitors of HP1-beta chromodomain binding to methylated histone tails | Potency, µM (series often up to 114 µM), for the others: at the top dose activity change, negative = inhibition, hits mostly inhibitors | P83916 | actives 0.56% (n = 390,000) | AID 540317 | AlphaScreen HP1-beta / biotin-H3K9me3 peptide binding; further: nearly all actives have a fitted effect of over 70% in size
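Compound inhibition of the preformed complex between 50 nM HP1-beta and 50 nM biotinylated H3K9me3 peptide was read by AlphaScreen. Buffer was PBS pH 7.4 with 0.01% Tween-20. Incubations ran 30 min at room temperature, with 10 ug/mL donor/acceptor beads.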
12-LOX inh – ALOX12 (human) lipoxygenase inhibition. purified 12hLO, xylenol orange hydroperoxide absorbance. Potency, µM (top dose mostly 108 µM), inactives show at the top dose activity change, negative = inhibition, actives largely listed as inhibitors. actives 1.1% (n = 580,000). AID 1671190; further: on the % scale 0 is the no-effect control and ±100 the full control effect
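Purified human 12hLO at 150 nM in 25 mM Hepes, 0.01% Triton X-100, pH 7.0, preincubated 15 min at room temperature with compound. Reaction started with 40 uM arachidonic acid, 30 min at room temperature. Hydroperoxide measured by Fe-xylenol orange, 573/405 nm absorbance ratio.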
* = called active by the depositor; ? = inconclusive; · = no result shown; ! = a repeat was not active; [ ] = dose if it differs, or a comment. The list is not random: actives were taken first. Their share in the collection is about 9%. The call rests on the fitted dose curve; in most records, active means well fitted curve in the direction sought with a large enough effect; inconclusive means small, poorly fitted or top-dose-only effect, or another doubt; inactive means no such curve, though single readings can be large; an effect the other way counts as inactive or inconclusive. Potency means the concentration at half of the fitted maximal effect.

SMILES	PLK1 PBD inh	BAZ2B inh	JMJD2A Tudor	G9a inh	HP1b binding inh	12-LOX inh
CCc1nnc(NC(=O)c2cc(OC)c(OC)cc2[N+](=O)[O-])s1	-7%	0%	11%[57.1 µM]	·	37%	?
Cc1cccc(-n2c(CNC(=O)c3ccc(S(=O)(=O)N4CCCCC4)cc3)n[nH]c2=S)c1	-2%	2%	35µM*	7.1µM*	28%	?
Cc1ccc2nc(N3C(=O)C(O)=C(C(=O)c4cc5ccccc5o4)C3c3cccs3)sc2c1 (stereo unspecified)	?	-6%	?	20%[59 µM]	-12%	·
COC(=O)/C=C1\SC(=NC(=O)c2ccc(C)cc2)NC1=O	-25%	?	-19%	28µM*	17%	?
Cc1ccccc1NC(=O)CSc1[nH]c(=O)cc(C)c1C#N	21µM*	5%	-16%	14µM*	37%	?
Cc1cccc(C)c1NC(=O)CSc1nnc(C)n1CC1CCCO1 (stereo unspecified)	24µM*	-14%	-14%[11.4 µM]	21%	-20%	-7%
CCOC(=O)C1=CCN(S(=O)(=O)c2ccc(C)cc2)C1c1ccccc1 (stereo unspecified)	-8%	·	·	·	·	3%
NC(N)=N/N=C/c1cccc(Cl)c1Cl	-4%	-23%	-17%	18µM*	10%	-8%
COc1ccc(-c2nc(-c3cccc(C(F)(F)F)c3)no2)cc1OC	-6%	9%	-3%	-9%[59 µM]	19%	0%
O=C(O)/C=C/C(=O)Nc1ccc2c(c1)C(=O)c1ccccc1C2=O	-6%	?	-21%	45µM*	13%	6%
COc1ccc(OC)c(S(=O)(=O)N2CCN(c3ccccc3)CC2)c1	-7%	-28%	-16%	-8%	23%	0%
O=C(CCN1CCCCC1)c1ccc2c(c1)OCO2	?	-24%[57.1 µM]	0%	7.9µM*	31%	?
CC(C)(C)C(=O)N1CCN(c2ccc([N+](=O)[O-])c(-n3nc(-c4ccccc4)c4ccccc4c3=O)c2)CC1	-1%	-33%	?	?	-3%	?
O=C(/C=C/c1ccccc1)Oc1cccc(C(=S)N2CCOCC2)c1	-2%	0%	-13%	40µM*	-12%	-10%
O=C(CSc1nc2ccccc2c(=O)n1-c1ccccc1)N1CCCC1	-7%	-15%	-2%	50µM*	32%	-16%
COC(=O)C1C/C(=N/NS(=O)(=O)c2ccc(C)cc2)CS1 (stereo unspecified)	-16%	-5%	-7%	22%[0.501 µM]	44%	0%
CCC(CC)COC(=O)C1=C(C)NC(=O)NC1c1ccc(N(C)C)cc1 (stereo unspecified)	-8%	?	?	16µM*	-10%	-48%
Cc1noc(C(C)N2CCC(c3ccnn3CCO)CC2)n1 (stereo unspecified)	·	·	·	·	·	-25%
O=C1C(=Cc2ccncc2)CCCc2ccccc21	-9%	·	·	·	·	12%
O=C(Nc1ccccc1C(F)(F)F)c1cc(-c2ccc3c(c2)OCCO3)on1	·	-1%	-19%	-1%[59 µM]	54%	1%
Cc1ccc(CN2CCN(/N=C/c3cc(Br)cc(Br)c3O)CC2)cc1	17µM*	-33%	?	-12%[59 µM]	?	-16%
Cc1c(C(=O)N(Cc2ccc(N(C)C)cc2)CC2CCCO2)oc2ccccc12 (stereo unspecified)	0%	11µM*	28µM*	14µM*!	?	20%
Cc1cc(-c2ccc(C)c(S(=O)(=O)NCCCN3CCN(c4ccccc4F)CC3)c2)on1	4%	-34%	-30%	0%	13%[57 µM]	-10%
CCN(CC)C1(Cc2cc(COc3ccccc3)on2)COC1	·	·	·	·	·	16%[176 µM]
Cc1ccc(C(=O)NCCCn2ccnc2)cc1C	3%	·	-2%	·	53%	118%
O=C(c1ccncc1)N1CCC2(CCN(Cc3ccccc3)CC2)CC1	·	·	·	-1%[12.7 µM]	·	-6%[57.4 µM]
O=C(CC1C(=O)NCCN1Cc1cccc(F)c1)NC1CCCCCC1 (stereo unspecified)	-13%	-15%	-1%	?	30%	?
NC(=O)NC(CC(=O)NCCc1ccc(S(N)(=O)=O)cc1)c1ccc(Cl)cc1 (stereo unspecified)	15µM*	2%	-15%[11.4 µM]	·	-1%	-21%
